Assay results taken from PubChem BioAssay AID1159580 (chemical genetic matrix, 2015).
Hit rate of the full screen: of about 5,500 compounds, about 2,000 (36%) were called active. Roughly 18% stayed inconclusive and do not appear here. Cut-off read from the data, not from the text of the source: active = normalized growth mostly below about 0.91 (no sharp cut-off); inconclusive = no clear call, values can overlap the other calls; inactive = mostly above about 0.92. Some of the results follow.

Experiment: chemical genetic growth profiling, strain panel (AID 1159580);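 note: tested at 20 µM; growth read once vehicle control cultures reached saturation at 30 °C; 1 = growth at the plate median or of vehicle wells; lower values mean less growth of the strain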
Details: S. cerevisiae deletion strains, growth OD
[1] = locus YAR019C, strain CDC15, active compounds read low
[2] = locus YBL105C, strain PKC1, active compounds read low
[3] = locus YBR135W, strain CKS1, active compounds read low
[4] = locus YBR136W, strain MEC1, active compounds read low
[5] = locus YBR160W, strain CDC28, active compounds read low
[6] = locus YDL017W, strain CDC7, active compounds read low
[7] = locus YDL028C, strain MPS1, active compounds read low
[8] = locus YDL101C, strain DUN1, active compounds read low
[9] = locus YDL108W, strain KIN28, active compounds read low
[10] = locus YDL132W, strain cdc53, active compounds read low
[11] = locus YDL214C, strain PRR2, active compounds read low
[12] = locus YDR052C, strain DBF4, active compounds read low
[13] = locus YDR054C, strain cdc34, active compounds read low
[14] = locus YDR226W, strain ADK1, active compounds read low
[15] = locus YDR477W, strain SNF1, active compounds read low
[16] = locus YER123W, strain YCK3, active compounds read low
[17] = locus YER133W, strain GLC7, active compounds read low
[18] = locus YFL009W, strain cdc4, active compounds read low
[19] = locus YFL029C, strain CAK1, active compounds read low
[20] = locus YFR003C, strain YPI1, active compounds read low
[21] = locus YFR019W, strain FAB1, active compounds read low
[22] = locus YFR028C, strain CDC14, active compounds read low
[23] = locus YGR040W, strain KSS1, active compounds read low
[24] = locus YGR052W, strain FMP48, active compounds read low
[25] = locus YGR092W, strain DBF2, active compounds read low
[26] = locus YHR030C, strain SLT2, active compounds read low
[27] = locus YHR079C, strain IRE1, active compounds read low
[28] = locus YHR082C, strain KSP1, active compounds read low
[29] = locus YHR205W, strain SCH9, active compounds read low
[30] = locus YIL147C, strain SLN1, active compounds read low
[31] = locus YJL095W, strain BCK1, active compounds read low
[32] = locus YJL128C, strain PBS2, active compounds read low
[33] = locus YJL157C, strain FAR1, active compounds read low
[34] = locus YJR016C, strain ILV3, active compounds read low
[35] = locus YJR066W, strain TOR1 (second series), active compounds read low
[36] = locus YJR066W, strain TOR1, active compounds read low
[37] = locus YKL048C, strain ELM1, active compounds read low
[38] = locus YKL067W, strain YNK1, active compounds read low
[39] = locus YKL101W, strain HSL1, active compounds read low
[40] = locus YKL193C, strain SDS22, active compounds read low
[41] = locus YKL203C, strain TOR2, active compounds read low
[42] = locus YLR113W, strain HOG1, active compounds read low
[43] = locus YLR133W, strain CKI1, active compounds read low
[44] = locus YLR403W, strain SFP1, active compounds read low
[45] = locus YML070W, strain DAK1, active compounds read low
[46] = locus YMR001C, strain CDC5, active compounds read low
[47] = locus YMR205C, strain PFK2 (second series), active compounds read low
[48] = locus YMR277W, strain FCP1, active compounds read low
[49] = locus YNL006W, strain LST8, active compounds read low
[50] = locus YNL020C, strain ARK1, active compounds read low
[51] = locus YNL161W, strain CBK1, active compounds read low
[52] = locus YNL183C, strain NPR1, active compounds read low
[53] = locus YNL207W, strain RIO2, active compounds read low
[54] = locus YNL222W, strain SSU72, active compounds read low
[55] = locus YNL307C, strain MCK1 (second series), active compounds read low
[56] = locus YOL078W, strain AVO1, active compounds read low
[57] = locus YOL136C, strain PFK27, active compounds read low
[58] = locus YOR061W, strain CKA2, active compounds read low
[59] = locus YOR119C, strain RIO1, active compounds read low
[60] = locus YOR231W, strain MKK1, active compounds read low
[61] = locus YOR329C, strain SCD5, active compounds read low
[62] = locus YPL031C, strain PHO85, active compounds read low
[63] = locus YPL153C, strain RAD53, active compounds read low
[64] = locus YPL204W, strain HRR25, active compounds read low
[65] = locus YPL209C, strain IPL1, active compounds read low
[66] = locus YPL256C, strain CLN2, active compounds read low
[67] = locus YPR025C, strain CCL1, active compounds read low
[68] = locus YPR106W, strain ISR1, active compounds read low
[69] = locus YPR111W, strain DBF20, active compounds read low
[70] = strain NNK1, active compounds read low
[71] = strain TSCII, active compounds read low

Measured: normalized growth

CCSC(N)=Nc1ccc(C(F)(F)F)cc1
inactive: locus YAL040C, strain CLN3, active compounds read low 0.942 | locus YCL061C, strain MRC1 (second series), active compounds read low 0.997 | locus YDR363W, strain ESC2, active compounds read low 0.98 | locus YER002W, strain NOP16, active compounds read low 1.03 | locus YGR229C, strain SMI1, active compounds read low 0.931 | locus YJR075W, strain HOC1, active compounds read low 1.01 | locus YMR263W, strain SAP30, active compounds read low 1 | locus YMR307W, strain GAS1, active compounds read low 1 | locus YNL128W, strain TEP1, active compounds read low 1.01 | locus YNL153C, strain GIM3, active compounds read low 1 | locus YNL175C, strain NOP13, active compounds read low 1.01 | locus YNL197C, strain WHI3, active compounds read low 1.03 | locus YNL224C, strain SQS1, active compounds read low 0.997 | locus YOR083W, strain WHI5 (second series), active compounds read low 0.989 | locus YPL055C, strain LGE1, active compounds read low 0.986

NC(=Nc1ccc(F)cc1)SCc1c(Cl)cccc1Cl
inactive: [1] 0.992 | [2] 0.99 | [3] 0.985 | [4] 0.984 | [5] 0.986 | [6] 0.99 | [7] 0.983 | [8] 0.996 | [9] 0.985 | [10] 0.986 | [11] 0.954 | [12] 0.992 | [13] 0.991 | [14] 0.985 | [15] 0.96 | [16] 0.923 | [17] 0.954 | [18] 0.987 | [19] 0.994 | [20] 0.99 | [21] 0.96 | [22] 0.989 | [23] 0.947 | [24] 0.981 | [25] 0.978 | [26] 0.985 | [27] 0.962 | [28] 1.05 | [29] 0.962 | [30] 0.99 | [31] 0.954 | [32] 0.938 | [33] 0.961 | [34] 0.991 | [35] 0.99 | [36] 1.09 | [37] 0.967 | [38] 0.962 | [39] 0.945 | [40] 0.989 | [41] 1.03 | [42] 0.882 | [43] 0.975 | [44] 0.975 | [45] 0.944 | [46] 0.991 | [47] 0.961 | [48] 0.989 | [49] 0.982 | [50] 0.971 | [51] 0.988 | [52] 1.06 | [53] 0.994 | [54] 0.988 | [55] 0.987 | [56] 0.986 | [57] 0.958 | [58] 0.975 | [59] 1.02 | [60] 0.985 | [61] 0.99 | [62] 0.952 | [63] 0.964 | [64] 0.989 | [65] 0.994 | [66] 0.962 | [67] 0.98 | [68] 0.981 | [69] 0.982 | [70] 0.992 | [71] 1

Cc1c(C)c(C)c(CSC(N)=Nc2ccc(F)cc2)c(C)c1C
active: [42] 0.823
inactive: [1] 0.996 | [2] 0.997 | [3] 0.994 | [4] 0.997 | [5] 0.997 | [6] 0.999 | [7] 0.995 | [8] 1.01 | [9] 0.992 | [10] 1 | [11] 0.944 | [12] 1 | [13] 0.998 | [14] 0.995 | [15] 0.931 | [16] 0.894 | [17] 0.937 | [18] 1.01 | [19] 0.993 | [20] 1 | [21] 0.946 | [22] 1.01 | [23] 0.932 | [24] 0.959 | [25] 0.975 | [26] 0.946 | [27] 0.953 | [28] 1.02 | [29] 0.967 | [30] 0.992 | [31] 0.925 | [32] 0.942 | [33] 0.936 | [34] 0.998 | [35] 0.93 | [36] 1.05 | [37] 0.966 | [38] 0.955 | [39] 0.943 | [40] 0.999 | [41] 0.999 | [43] 0.969 | [44] 0.953 | [45] 0.921 | [46] 0.993 | [47] 0.953 | [48] 1 | [49] 1 | [50] 0.969 | [51] 1 | [52] 1.03 | [53] 0.998 | [54] 1.01 | [55] 0.969 | [56] 0.998 | [57] 0.945 | [58] 0.972 | [59] 1 | [60] 0.97 | [61] 0.996 | [62] 0.929 | [63] 0.942 | [64] 0.95 | [65] 0.999 | [66] 0.902 | [67] 1 | [68] 0.99 | [69] 0.99 | [70] 0.995 | [71] 0.998
